Reference: PubChem BioAssay (Tox21)
Records with an inconclusive call do not appear. Entries that show only a call come without a potency. A structure can be active in one record and inactive in another. Active and inactive are the calls of the source. Unless noted, the call rests on the fitted dose curve.

What was measured:
[1] = Nuclear factor erythroid 2-related factor 2/antioxidant responsive element (Nrf2/ARE) small molecule agonists: qHTS cell viability counter screen in human keratinocytes (AID 1919968; active means well fitted curve in the direction sought with a large enough effect in the repeat runs; an effect the other way counts as inactive or inconclusive; further: nearly all actives have a fitted effect of over 55% in size; further: potency means the concentration at half of the fitted maximal effect)
Summary of the method: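 Cytotoxicity was multiplexed with the Nrf2/ARE luciferase assay in the same wells. Stably transfected HaCaT keratinocytes were treated with test compounds for 23 h at 37 C. Cell viability was then measured by CellTiter-Fluor fluorescence.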

[2] = Nuclear factor erythroid 2-related factor 2/antioxidant responsive element (Nrf2/ARE) small molecule agonists: luciferase reporter gene qHTS assay in human keratinocytes (AID 1919969); further: nearly all actives have a fitted effect of over 35% in size
[3] = target: KiSS-1 receptor (Homo sapiens) (UniProt Q969F8); test: Human kisspeptin (KISS1R) small molecule agonists, calcium flux assay in KISS1R-HEK293 cells (AID 1920064; active means well fitted curve in the direction sought with a large enough effect in the repeat runs; an effect the other way counts as inactive or inconclusive)
KiSS-1 receptor (Homo sapiens), sequence (Q969F8 whole entry, looked up): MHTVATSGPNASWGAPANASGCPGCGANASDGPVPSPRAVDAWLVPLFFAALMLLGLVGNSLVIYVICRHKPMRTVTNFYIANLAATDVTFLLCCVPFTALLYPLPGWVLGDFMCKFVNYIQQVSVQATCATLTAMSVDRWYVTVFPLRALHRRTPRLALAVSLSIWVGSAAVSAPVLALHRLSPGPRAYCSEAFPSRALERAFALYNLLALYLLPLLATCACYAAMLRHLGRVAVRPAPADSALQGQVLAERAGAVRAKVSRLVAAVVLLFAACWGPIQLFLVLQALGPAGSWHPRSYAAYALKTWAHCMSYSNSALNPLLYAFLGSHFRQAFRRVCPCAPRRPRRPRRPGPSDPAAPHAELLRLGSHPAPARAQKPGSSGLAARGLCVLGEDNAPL
Summary of the method: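 Agonist activity is monitored as intracellular calcium rise in engineered HEK293 cells carrying human KISS1R. Cells are dye-loaded for 1 h at 37 C before compound addition, and fluorescence is recorded for 3 min.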

[4] = G protein-coupled receptor (GPCR) small molecule agonists, calcium flux assay: HEK293 wild type cell line counter screen (AID 1920065)
Summary of the method: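 Seed cells, incubate 18 h (37 C, 5% CO2); add calcium dye, 1 h at 37 C; pin-transfer compounds, ATP control or DMSO; read fluorescence 480/540 nm each second for 3 min.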

[5] = p53 small molecule agonists, cell-based qHTS assay with human liver microsomes (AID 1963577)
Summary of the method: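 Compounds act here after metabolic activation: human liver microsomes and NADPH, both at 0.5 mg/mL final, were co-added to p53RE-bla cells. Incubation ran 16 h at 37 C, followed by LiveBLAzer detection.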

[6] = p53 small molecule agonists, cell-based qHTS assay with rat liver microsomes (AID 1963578)
Summary of the method: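 Read-out is beta-lactamase reporter fluorescence (LiveBLAzer, 2 h, room temperature, dark) in p53RE-bla cells treated 16 h at 37 C with compound, rat liver microsomes and NADPH, both 0.5 mg/mL final.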

[7] = p53 small molecule agonists, cell-based qHTS assay with human liver microsomes: qHTS cell viability counter screen (AID 1963579); further: nearly all actives have a fitted effect of over 45% in size
Summary of the method: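 Cells carrying the p53 response-element beta-lactamase reporter are treated for 16 h at 37 C with test compounds in the presence of human liver microsomes and NADPH (both 0.5 mg/mL final); ATP-based CellTiter-Glo luminescence then reports viability.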

[8] = p53 small molecule agonists, cell-based qHTS assay with rat liver microsomes: qHTS cell viability counter screen (AID 1963580); further: nearly all actives have a fitted effect of over 45% in size
Summary of the method: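 Cytotoxicity counter screen: intracellular ATP measured by CellTiter-Glo luminescence in the same wells as the beta-lactamase reporter read, on HCT-116 p53RE-bla cells exposed 16 h at 37 C to compounds with rat liver microsomes and NADPH, each 0.5 mg/mL final.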

[9] = p53 small molecule agonists, cell-based qHTS assay: qHTS cell viability counter screen (AID 1963581); further: nearly all actives have a fitted effect of over 45% in size
Summary of the method: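 Viability was counter-screened in parallel with the p53 agonist reporter by measuring intracellular ATP luminescence in the same HCT-116 p53RE-bla wells after 16 h compound treatment at 37 C.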

[10] = p53 small molecule agonists, cell-based qHTS assay (AID 1963582; active means well fitted activation curve with a large enough effect in the signal ratio in the repeat runs, not every such curve was filed as active; the % refers to the signal ratio)
Summary of the method: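 Cells carrying a p53-responsive bla reporter are treated with test compounds for 16 h at 37 C; beta-lactamase activity is then detected with LiveBLAzer B/G FRET substrate after 2 h at room temperature.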

[11] = cAMP Responsive Elements (CRE) small molecule agonists, cell-based qHTS assay (AID 1963590)
Summary of the method: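 Cells carrying a CRE-driven beta-lactamase reporter (HEK 293T) are seeded, incubated overnight (18 h), and treated with test compounds for 3 h at 37 C; reporter activity is then detected with a FRET substrate after 2 h at room temperature.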

[12] = cAMP Responsive Elements (CRE) small molecule antagonists, cell-based qHTS assay (AID 1963591; active means well fitted inhibition curve with a large enough effect in the signal ratio in the repeat runs, not every such curve was filed as active; the % refers to the signal ratio)
Summary of the method: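 Cells (CRE-bla HEK 293T, DMEM with 10% dialyzed FBS and 25 mM HEPES) are seeded and incubated 18 h. Compounds are added with NKH477 agonist at 0.25 uM final for 3 h, then FRET substrate for 2 h.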

[13] = target: D(2) dopamine receptor (Homo sapiens) (UniProt P14416); test: Dopamine D2 receptor (DRD2) small molecule agonists, cell-based qHTS assay (AID 1963594); further: nearly all actives have a fitted effect of over 35% in size
D(2) dopamine receptor (Homo sapiens), sequence (P14416 whole entry, looked up): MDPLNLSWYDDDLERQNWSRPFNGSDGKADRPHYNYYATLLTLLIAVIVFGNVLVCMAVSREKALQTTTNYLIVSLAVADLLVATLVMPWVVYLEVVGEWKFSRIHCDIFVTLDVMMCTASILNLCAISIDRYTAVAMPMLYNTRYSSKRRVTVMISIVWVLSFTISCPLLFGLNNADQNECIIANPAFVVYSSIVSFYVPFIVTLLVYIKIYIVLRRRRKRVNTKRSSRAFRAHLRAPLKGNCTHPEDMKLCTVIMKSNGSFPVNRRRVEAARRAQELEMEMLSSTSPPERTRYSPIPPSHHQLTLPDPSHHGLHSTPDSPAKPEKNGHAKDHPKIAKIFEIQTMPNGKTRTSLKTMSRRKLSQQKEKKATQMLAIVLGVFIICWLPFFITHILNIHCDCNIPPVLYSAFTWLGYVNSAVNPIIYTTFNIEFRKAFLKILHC
Summary of the method: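 HEK293 cells stably expressing human DRD2, pre-treated with PDE inhibitor Ro20-1724 (0.1 mM final) and compound 10 min at room temperature, then stimulated with NKH477 (200nM […]) for 30 min. cAMP read by HTRF (665/620 nm).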

[14] = target: D(2) dopamine receptor (Homo sapiens) (UniProt P14416); test: Dopamine D2 receptor (DRD2) small molecule antagonists, cell-based qHTS assay (AID 1963595; active means well fitted inhibition curve with a large enough effect in the signal ratio in the repeat runs, with a control signal flat; the % refers to the signal ratio)
Summary of the method: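 In this cell-based antagonist screen, compounds act for 10 min at room temperature before a 30 min challenge with 12 nM quinpirole and 200 nM NKH477. cAMP is quantified by HTRF competition in DRD2-HEK293 cells containing 0.1 mM Ro20-1724.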

[15] = target: 5-hydroxytryptamine receptor 2A (Homo sapiens) (UniProt P28223); test: 5-hydroxytryptamine receptor 2A (HTR2A) small molecule antagonists, cell-based qHTS assay (AID 1963586); further: nearly all actives have a fitted effect of over 45% in size
5-hydroxytryptamine receptor 2A (Homo sapiens), sequence (P28223 whole entry, looked up): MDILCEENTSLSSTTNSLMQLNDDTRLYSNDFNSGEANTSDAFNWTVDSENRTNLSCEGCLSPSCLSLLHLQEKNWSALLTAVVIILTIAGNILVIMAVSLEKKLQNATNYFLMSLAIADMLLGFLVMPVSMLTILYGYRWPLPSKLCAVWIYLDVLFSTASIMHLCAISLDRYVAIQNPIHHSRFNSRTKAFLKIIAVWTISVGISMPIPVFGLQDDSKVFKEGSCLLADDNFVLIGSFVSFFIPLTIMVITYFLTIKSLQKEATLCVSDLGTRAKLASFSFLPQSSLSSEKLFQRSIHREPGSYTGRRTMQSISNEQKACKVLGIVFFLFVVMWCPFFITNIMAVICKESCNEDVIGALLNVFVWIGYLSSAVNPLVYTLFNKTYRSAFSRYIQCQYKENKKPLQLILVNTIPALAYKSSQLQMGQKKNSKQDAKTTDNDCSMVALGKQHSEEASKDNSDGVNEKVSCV
Summary of the method: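 CHO cells stably expressing human HTR2A were plated for 18 h at 37 C, then loaded with calcium dye for 1 h. Compounds were preincubated 5 min at room temperature before DOI (4 nM solution) was added. Kinetic fluorescence was read for 3 min.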

[16] = target: 5-hydroxytryptamine receptor 2A (Homo sapiens) (UniProt P28223); test: 5-hydroxytryptamine receptor 2A (HTR2A) small molecule agonists, cell-based qHTS assay (AID 1963587); further: nearly all actives have a fitted effect of over 30% in size
Summary of the method: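 CHO cells stably expressing human HTR2A, plated 18 h, loaded with calcium dye 1 h at 37 C. Agonist mode: compounds added and intracellular calcium fluorescence recorded kinetically for 2 min at 1 sec intervals.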

[17] = target: Muscarinic acetylcholine receptor M1 (Homo sapiens) (UniProt P11229); test: Cholinergic receptor muscarinic 1 (CHRM1) small molecule antagonists, cell-based qHTS assay (AID 1963588); further: nearly all actives have a fitted effect of over 40% in size
Muscarinic acetylcholine receptor M1 (Homo sapiens), sequence (P11229 whole entry, looked up): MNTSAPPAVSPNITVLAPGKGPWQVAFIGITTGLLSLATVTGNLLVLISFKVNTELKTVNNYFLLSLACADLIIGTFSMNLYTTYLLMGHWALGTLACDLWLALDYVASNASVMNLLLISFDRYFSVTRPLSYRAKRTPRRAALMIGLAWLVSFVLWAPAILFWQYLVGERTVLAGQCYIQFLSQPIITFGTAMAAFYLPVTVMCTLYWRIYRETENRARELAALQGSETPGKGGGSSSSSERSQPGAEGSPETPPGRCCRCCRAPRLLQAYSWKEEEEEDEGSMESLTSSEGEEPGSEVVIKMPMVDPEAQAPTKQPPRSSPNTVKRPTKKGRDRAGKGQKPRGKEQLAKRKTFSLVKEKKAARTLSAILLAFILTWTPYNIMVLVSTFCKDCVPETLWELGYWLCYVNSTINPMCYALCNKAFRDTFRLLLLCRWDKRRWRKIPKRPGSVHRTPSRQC
Summary of the method: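 Compounds were tested at 15 concentrations in three independent runs. Dye-loaded CHRM1-CHO cells were exposed 5 min at room temperature before stimulation by acetylcholine added at 50nM. Intracellular calcium was read kinetically on FDSS for 3 min.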

[18] = target: Muscarinic acetylcholine receptor M1 (Homo sapiens) (UniProt P11229); test: Cholinergic receptor muscarinic 1 (CHRM1) small molecule agonists, cell-based qHTS assay (AID 1963589); further: nearly all actives have a fitted effect of over 35% in size; further: potency means the concentration at half of the fitted maximal effect
Summary of the method: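 Cells were plated and incubated 18 h at 37 C/5% CO2, loaded with calcium dye for 1 h at 37 C, then treated with compounds in DMSO. Fluorescence was recorded kinetically at 1 sec intervals.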

[19] = target: Beta-2 adrenergic receptor (Homo sapiens) (UniProt P07550); test: Adrenergic beta2 receptor (ADRB2) small molecule antagonists, cell-based qHTS assay (AID 1963592); further: series mostly up to about 92 µM; nearly all actives have a fitted effect of over 50% in size
Beta-2 adrenergic receptor (Homo sapiens), sequence (P07550 whole entry, looked up): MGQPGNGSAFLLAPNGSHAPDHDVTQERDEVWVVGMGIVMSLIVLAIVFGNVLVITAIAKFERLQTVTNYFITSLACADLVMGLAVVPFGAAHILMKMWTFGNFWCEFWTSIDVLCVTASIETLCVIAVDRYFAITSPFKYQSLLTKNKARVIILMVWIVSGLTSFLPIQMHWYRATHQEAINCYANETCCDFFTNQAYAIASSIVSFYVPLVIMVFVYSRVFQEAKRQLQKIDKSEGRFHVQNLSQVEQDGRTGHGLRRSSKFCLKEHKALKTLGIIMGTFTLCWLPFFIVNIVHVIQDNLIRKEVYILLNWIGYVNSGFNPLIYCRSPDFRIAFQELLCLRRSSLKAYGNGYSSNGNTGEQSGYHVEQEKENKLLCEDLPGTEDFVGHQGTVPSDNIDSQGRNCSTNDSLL
Summary of the method: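 Assay format: CHO-ADRB2 cells, 18-20hr seeding at 37C/5% CO2, then compound plus 1nM isoproterenol agonist mix for 0.5hr RT. Homogeneous time-resolved fluorescence cAMP detection after 1hr, expressed as 665/615 nm ratio.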

[20] = target: Beta-2 adrenergic receptor (Homo sapiens) (UniProt P07550); test: Adrenergic beta2 receptor (ADRB2) small molecule agonists, cell-based qHTS assay (AID 1963593);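 further: CHO cells stably overexpressing human ADRB2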
Summary of the method: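 CHO cells stably over-expressing ADRB2 were plated overnight at 37C, then dosed with compounds plus a stimulation mix containing 100uM IBMX and 25uM Ro-20-1724 for 0.5hr at room temperature. cAMP was measured by HTRF competition, 1hr.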

Row | Compound | Potency [1] | Potency [2] | Potency [3] | Potency [4] | Potency [5] | Potency [6] | Potency [7] | Potency [8] | Potency [9] | Potency [10] | Potency [11] | Potency [12] | Potency [13] | Potency [14] | Potency [15] | Potency [16] | Potency [17] | Potency [18] | Potency [19] | Potency [20]
1 | CNCCCC12CCC(c3ccccc31)c1ccccc12 | 54.5 µM (active) | inactive | inactive | inactive | inactive | inactive | inactive | inactive | inactive | inactive | inactive | inactive | inactive | inactive | – | – | – | – | – | –
2 | CC(C)(N=C=O)c1cccc(C(C)(C)N=C=O)c1 | inactive | inactive | inactive | inactive | – | – | inactive | inactive | inactive | – | inactive | inactive | inactive | inactive | inactive | inactive | inactive | inactive | inactive | –
3 | NC(=O)Nc1ccccc1 | inactive | inactive | inactive | inactive | inactive | – | inactive | inactive | inactive | inactive | inactive | inactive | inactive | inactive | inactive | inactive | inactive | inactive | – | inactive
4 | C/C=C/C(=O)O | inactive | inactive | inactive | inactive | – | – | inactive | – | inactive | – | inactive | inactive | inactive | inactive | inactive | inactive | inactive | 93.3 nM (active) and inactive | inactive | –
5 | CC(C)CCCO | inactive | inactive | inactive | inactive | inactive | inactive | inactive | inactive | inactive | inactive | – | inactive | inactive | inactive | inactive | inactive | inactive | inactive | inactive | inactive
6 | CC(C)CC(O)Cc1ccccc1 (stereo unspecified) | inactive | inactive | inactive | – | inactive | inactive | – | inactive | inactive | inactive | inactive | inactive | inactive | – | inactive | inactive | inactive | inactive | inactive | inactive
7 | NC(=O)c1ncn([C@@H]2O[C@H](CO)[C@@H](O)[C@H]2O)c1O | inactive | – | inactive | inactive | inactive | inactive | inactive | inactive | inactive | inactive | inactive | inactive | inactive | inactive | inactive | inactive | inactive | inactive | inactive | inactive
8 | C=C[Si](OC(=C)C)(OC(=C)C)OC(=C)C | inactive | – | inactive | inactive | inactive | inactive | inactive | inactive | inactive | inactive | inactive | inactive | inactive | inactive | inactive | inactive | inactive | inactive | inactive | –
9 | CC(=O)OCCCc1ccccc1 | inactive | – | inactive | inactive | inactive | inactive | inactive | inactive | inactive | inactive | inactive | inactive | – | inactive | inactive | inactive | inactive | inactive | inactive | inactive
10 | C=C(C)C(=O)OCCOP(=O)(O)O | inactive | inactive | – | inactive | inactive | inactive | inactive | inactive | inactive | inactive | inactive | – | – | inactive | inactive | inactive | inactive | inactive | inactive | inactive
11 | Cc1cccc2c1ccc1ccccc12 | inactive | – | inactive | inactive | inactive | inactive | inactive | inactive | inactive | inactive | inactive | inactive | inactive | inactive | inactive | inactive | inactive | inactive | inactive | –
12 | CC(C)(C)c1cc(Cc2cc(C(C)(C)C)c(O)c(C(C)(C)C)c2)cc(C(C)(C)C)c1O | inactive | inactive | inactive | – | – | – | inactive | inactive | inactive | – | inactive | inactive | inactive | inactive | inactive | inactive | inactive | – | inactive | inactive
13 | CCCCCCCC/C=C\CCCCCCCC(N)=O | inactive | – | inactive | inactive | inactive | inactive | inactive | inactive | inactive | inactive | inactive | inactive | inactive | inactive | inactive | inactive | inactive | inactive | inactive | inactive
14 | FC(F)(F)C(Cl)(Cl)Cl | inactive | inactive | – | inactive | inactive | inactive | inactive | inactive | inactive | – | inactive | inactive | inactive | inactive | inactive | inactive | inactive | inactive | inactive | inactive
